According to the supplement of paper PMC6555819:

How the values were obtained:
Assay in all cases: PBM binding z-score (relative to random genomic background probes); higher = stronger binding; sequences stand for … in GC…GCGATTGACAGCGTAGAATGAAGG
[1] = system: FXR:RXRa (NR concentration 270 nM, RXRa partner concentration 90 nM)
Method in brief: (§1)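 Regression normalization was applied to scanned fluorescence from custom Agilent 4×180K protein-binding microarrays. Before scanning, arrays were incubated 1 h with ligand-free nuclear receptor dimers, and binding was detected with antibodies against each partner (one per run). Binding z-scores use the random background probes as reference.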

[2] = system: LXRa:RXRa (NR concentration 270 nM, RXRa partner concentration 90 nM)
Method in brief: as §1

[3] = system: LXRa homodimer (NR concentration 270 nM)
Method in brief: as §1

[4] = system: LXRb:RXRa (NR concentration 270 nM, RXRa partner concentration 90 nM)
Method in brief: as §1

[5] = system: LXRb homodimer (NR concentration 270 nM)
Method in brief: as §1

[6] = system: PPARa:RXRa (NR concentration 270 nM, RXRa partner concentration 90 nM)
Method in brief: as §1

[7] = system: PPARg:RXRa (NR concentration 180 nM, RXRa partner concentration 90 nM)
Method in brief: as §1

[8] = system: PPARg:RXRa 270nM:90nM, anti-RXR (NR concentration 270 nM, RXRa partner concentration 90 nM)
Method in brief: as §1

[9] = system: PPARg:RXRa 30nM:10nM, anti-RXR (NR concentration 30 nM, RXRa partner concentration 10 nM)
Method in brief: as §1

[10] = system: PPARg:RXRa 90nM:30nM, anti-RXR (NR concentration 90 nM, RXRa partner concentration 30 nM)
Method in brief: as §1

[11] = system: PPARg:RXRa DBDmut IVT, anti-RXR (DBD mutation: RXRa K156A/R161A, NR concentration 270 nM, RXRa partner concentration 90 nM)
Method in brief: as §1

[12] = system: PPARg:RXRa IVT, anti-PPARg (NR concentration 270 nM, RXRa partner concentration 90 nM)
Method in brief: as §1

[13] = system: PPARg DBDmut:RXRa IVT, anti-PPARg (DBD mutation: PPARg1 K132A/R137A, NR concentration 270 nM, RXRa partner concentration 90 nM)
Method in brief: as §1

[14] = system: PPARg DBDmut IVT, anti-PPARg (DBD mutation: PPARg1 K132A/R137A, NR concentration 270 nM)
Method in brief: as §1

[15] = system: PPARg homodimer (NR concentration 180 nM)
Method in brief: as §1

[16] = system: PXR:RXRa (NR concentration 270 nM, RXRa partner concentration 90 nM)
Method in brief: as §1

[17] = system: PXR homodimer (NR concentration 270 nM)
Method in brief: as §1

[18] = system: RARa:RXR (NR concentration 270 nM, RXRa partner concentration 90 nM)
Method in brief: as §1

[19] = system: RARa homodimer (NR concentration 270 nM)
Method in brief: as §1

[20] = system: RARb:RXRa (NR concentration 270 nM, RXRa partner concentration 90 nM)
Method in brief: as §1

Sequence | PBM binding z-score [1] | PBM binding z-score [2] | PBM binding z-score [3] | PBM binding z-score [4] | PBM binding z-score [5] | PBM binding z-score [6] | PBM binding z-score [7] | PBM binding z-score [8] | PBM binding z-score [9] | PBM binding z-score [10] | PBM binding z-score [11] | PBM binding z-score [12] | PBM binding z-score [13] | PBM binding z-score [14] | PBM binding z-score [15] | PBM binding z-score [16] | PBM binding z-score [17] | PBM binding z-score [18] | PBM binding z-score [19] | PBM binding z-score [20]
TAGCCCAGGTCATTGGGCCAGTATAGTACGCATC | 4.84 | 3.77 | 0.677 | 2.25 | -0.127 | 4.22 | 3.72 | 3.93 | 0.844 | 2.6 | 1.36 | 3.68 | -0.318 | -0.214 | 1.51 | 2.71 | 0.0159 | 3.06 | -0.165 | 3.71
ACCTCTAGGTAAAAGTTCAGTGAATCCCGAGGAT | 0.332 | 0.842 | 0.847 | 0.401 | -0.0602 | 3.58 | 7.09 | 7.47 | 6.26 | 8.74 | 2.11 | 3.3 | 0.37 | 0.231 | 0.975 | 1.54 | 1.16 | 1.11 | 0.0645 | 2.08
TGAATGAGGTTAGAGATCAGGGAACGTGGCGTCG | 0.893 | 0.556 | -0.223 | 0.296 | 0.27 | 2.47 | 2.82 | 4.06 | 2.73 | 4.07 | 0.771 | 2.14 | 0.576 | 0.367 | 0.476 | 0.397 | -0.359 | 1.29 | -0.00359 | 1.3
TCTTGTAGATCAATAGAGGTAAAGAAAGTGCGCT | 0.355 | 0.562 | -0.497 | 0.281 | -0.231 | 0.706 | -0.0447 | 1.14 | 2.57 | 1.62 | 1.51 | 0.822 | 0.0443 | 0.312 | -0.815 | 0.573 | 0.0758 | 0.505 | -0.142 | -0.0126
TAGCATAGGTCAGATCGGGCCAGTATACGCTATA | 3.66 | 2.95 | -0.198 | 2.08 | -0.138 | 3.38 | 1.65 | 1.67 | 0.311 | 1.05 | -0.136 | 0.798 | -0.196 | -0.529 | 0.679 | 2.5 | -0.583 | 2.5 | -0.285 | 3.37
TAGCCTAGGGCATTGGGCCAGTATAGTACGCATC | -0.339 | -0.336 | -0.318 | -0.673 | -0.892 | -0.0901 | 0.887 | 0.225 | -0.369 | -0.368 | 0.771 | 1.87 | -0.149 | -0.898 | -1.01 | -0.62 | -0.779 | -0.444 | -1.17 | 1.08
ATCGAAAGGTCGACGTGAGTATAGAGAAAGGGAA | 3.97 | 3.07 | -0.0365 | 2.39 | 0.422 | 4.06 | 2.45 | 2.9 | 1.04 | 2.13 | -0.328 | 1.19 | 1.19 | 0.607 | 0.972 | 2.21 | 0.153 | 2.94 | -0.0772 | 3.82
